Results filed as inconclusive are left out. Activity calls are given as the source filed them. Rule for the calls, unless noted: active = hit-call score of the fitted dose curve at least 0.9, where 1 is the maximum; inconclusive = response in the unintended direction; inactive = score below 0.9.
Columns and labels:
[1] = target: human Peroxisome Proliferator-activated Receptor alpha (PPARa), PPARA (gene 5465) (UniProt Q07869); test: ATG_PPARa_TRANS: Attagene TRANS-FACTORIAL HepG2 Assay for human Peroxisome Proliferator-activated Receptor alpha (PPARa) (AID 2283001);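 for AC50: potency for gain of reporter signal over DMSO so agonist or activator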
Summary of the method: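 HepG2 cells transiently transfected with multiplexed GAL4-UAS reporters driven by exogenous chimeric NR-Gal4 proteins; reporter mRNA measured after 24 h dosing. Read-out by RT-PCR, 6-FAM labelling, HpaI digestion and capillary electrophoresis; gain of signal versus DMSO.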

[2] = target: human Peroxisome Proliferator-activated Receptor delta (PPARd), PPARD (gene 5467) (UniProt Q03181); test: ATG_PPARd_TRANS: Attagene TRANS-FACTORIAL HepG2 Assay for human Peroxisome Proliferator-activated Receptor delta (PPARd) (AID 2283002)
Summary of the method: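 Fluorescence from capillary electrophoresis of labelled RT-PCR reporter fragments gives the signal; DMSO sets baseline. Cells: HepG2 transiently carrying GAL4-UAS reporter units plus chimeric nuclear receptor-Gal4 proteins, exposed to chemicals for 24 h.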

[3] = target: Peroxisome proliferator-activated receptor gamma (Homo sapiens) (UniProt P37231); test: ATG_PPARg_TRANS: Attagene TRANS-FACTORIAL HepG2 Assay for human Peroxisome Proliferator-activated Receptor-gamma (PPARg) (AID 2283007)
Summary of the method: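 Twenty-four hours after chemical dosing of transiently transfected HepG2 cells, isolated RNA was converted to cDNA, reporter sequences amplified and 6-FAM-labelled, then HpaI-digested and analysed by capillary electrophoresis. Signal increase against DMSO was fitted.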

[4] = target: Nuclear receptor subfamily 1 group I member 2 (Homo sapiens) (UniProt O75469); test: ATG_PXR_TRANS: Attagene TRANS-FACTORIAL HepG2 Assay for human Pregnane X Receptor (PXR) (AID 2283008)
Summary of the method: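 Read-out is fluorescence of labelled reporter cDNA fragments separated by capillary electrophoresis after RT-PCR and HpaI digestion. Source: HepG2 cells carrying PXR-GAL4/UAS reporter constructs, treated 24 h; activity fitted upward relative to DMSO.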

[5] = target: human RAR-related Orphan Receptor beta (RORb), RORB (gene 6096) (UniProt Q92753); test: ATG_RORb_TRANS: Attagene TRANS-FACTORIAL HepG2 Assay for human RAR-related Orphan Receptor beta (RORb) (AID 2283010)
Summary of the method: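 HepG2 cells transiently transfected with GAL4-UAS reporter units expressing chimeric NR-Gal4 protein; reporter mRNA measured 24 h after dosing by RT-PCR, 6-FAM labelling and capillary electrophoresis. Gain-of-signal fitted relative to DMSO baseline.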

[6] = target: human RAR-related Orphan Receptor gamma (RORg), RORC (gene 6097) (UniProt P51449); test: ATG_RORg_TRANS: Attagene TRANS-FACTORIAL HepG2 Assay for human RAR-related Orphan Receptor gamma (RORg) (AID 2283011);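 for AC50: potency for induction of reporter transcripts above DMSO so activators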
Summary of the method: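 Transient MRTU transfection of HepG2 (TRANS format, exogenous NR-Gal4 chimera). 24 h dosing. Total RNA → oligo(dT) RT → PCR → 6-FAM labelling → HpaI cut → CE. Gain vs DMSO.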

[7] = target: Retinoic acid receptor RXR-alpha (Homo sapiens) (UniProt P19793); test: ATG_RXRa_TRANS: Attagene TRANS-FACTORIAL HepG2 Assay for human Retinoid X Receptor alpha (RXRa) (AID 2283012)
Summary of the method: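 HepG2 cells transiently transfected with GAL4-UAS reporter units and chimeric RXRa-Gal4 protein, treated 24 h. Reporter mRNA measured by RT-PCR, fluorescent labelling, HpaI digestion and capillary electrophoresis. Induction fitted against DMSO.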

[8] = target: human Retinoid X Receptor beta (RXRb), RXRB (gene 6257) (UniProt P28702); test: ATG_RXRb_TRANS: Attagene TRANS-FACTORIAL HepG2 Assay for human Retinoid X Receptor beta (RXRb) (AID 2283013)
Summary of the method: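 HepG2 cells were transiently transfected with multiplexed GAL4-UAS reporters and a chimeric RXRb-Gal4 construct, then exposed for 24 h. Reporter mRNA was quantified by RT-PCR, FAM labeling, HpaI digestion and capillary electrophoresis; gain of signal was scored against DMSO.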

[9] = target: human Thyroid Receptor alpha (THRa1), THRA (gene 7067) (UniProt P10827); test: ATG_THRa1_TRANS: Attagene TRANS-FACTORIAL HepG2 Assay for human Thyroid Receptor alpha (THRa1) (AID 2283014)
Summary of the method: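 Transient HepG2 transfection, NR-Gal4 chimera driving GAL4-UAS reporters; 24 h compound exposure; total RNA, oligo(dT) RT, PCR, fluorescent primer extension, capillary electrophoresis. Upward direction vs DMSO control.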

[10] = read-out: Intercellular Adhesion Molecule 1 (ICAM1), ICAM1 (gene 3383); test: BSK_3C_ICAM1: BioMAP Diversity Plus: 3C Assay for Intercellular Adhesion Molecule 1 (ICAM1) Biomarker Activity (AID 2283003; active = hit-call score of the fitted dose curve at least 0.9, where 1 is the maximum; inactive = score below 0.9); conditions: primary human endothelial cells (HUVEC); actives raise or lower the signal
Summary of the method: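 HUVEC primary cells stimulated under 3C conditions; ICAM1 measured by ELISA 24 h after compound dosing. Curves fitted bidirectionally against the DMSO baseline. Overt cytotoxicity checked by SRB staining of parallel cultures.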

[11] = BSK_3C_Proliferation: Cell Proliferation Assessment in the BioMAP Diversity Plus: 3C Assay (AID 2283006; active = hit-call score of the fitted dose curve at least 0.9, where 1 is the maximum; inactive = score below 0.9); conditions: primary human endothelial cells (HUVEC)
Summary of the method: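 Subconfluent HUVEC (3C system) cultured with chemical; relative cell number read at 48 h by sulforhodamine B total-protein staining (0.1% SRB after 10% TCA fixation, 560 nm). Bidirectional fit relative to DMSO.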

[12] = read-out: E-selectin (Homo sapiens) (UniProt P16581); test: BSK_3C_Eselectin: BioMAP Diversity Plus: 3C Assay for Eselectin Biomarker Activity (AID 2283015; active = hit-call score of the fitted dose curve at least 0.9, where 1 is the maximum; inactive = score below 0.9;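 note: cell surface E-selectin protein quantified by ELISA 24 h after dosing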); conditions: primary human endothelial cells (HUVEC); actives raise or lower the signal
Summary of the method: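 HUVEC, 3C stimulation; compound exposure 24 h; E-selectin by ELISA; gain- or loss-of-signal fitted bidirectionally vs DMSO baseline.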

[13] = read-out: Interleukin-1 alpha (IL1a), IL1A (gene 3552); test: BSK_BE3C_IL1a: BioMAP Diversity Plus: BE3C Assay for Interleukin-1 alpha (IL1a) Biomarker Activity (AID 2283016; active = hit-call score of the fitted dose curve at least 0.9, where 1 is the maximum; inactive = score below 0.9); conditions: primary human bronchial epithelial cells; actives raise or lower the signal
Summary of the method: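 Human primary bronchial epithelial cells, 24 h chemical exposure; IL-1a quantified by ELISA, fitted bidirectionally against DMSO. Cytotoxicity assessed in parallel by SRB total-protein staining at the time of measurement.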

[14] = read-out: Monocyte Chemoattractant Protein-1 (MCP1), CCL2 (gene 6347); test: BSK_3C_MCP1: BioMAP Diversity Plus: 3C Assay for Monocyte Chemoattractant Protein-1 (MCP1) Biomarker Activity (AID 2283017; active = hit-call score of the fitted dose curve at least 0.9, where 1 is the maximum; inactive = score below 0.9); conditions: primary human endothelial cells (HUVEC); actives raise or lower the signal
Summary of the method: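 HUVEC, 3C system; 24 h chemical exposure; MCP-1 by ELISA; bidirectional curve fit vs DMSO baseline.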

[15] = read-out: Monocyte Chemoattractant Protein-1 (MCP1), CCL2 (gene 6347); test: BSK_4H_MCP1: BioMAP Diversity Plus: 4H Assay for Monocyte Chemoattractant Protein-1 (MCP1) Biomarker Activity (AID 2283018; active = hit-call score of the fitted dose curve at least 0.9, where 1 is the maximum; inactive = score below 0.9); conditions: primary human endothelial cells (HUVEC); actives raise or lower the signal
Summary of the method: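 Human umbilical vein endothelial cells (4H system) exposed to chemicals for 24 h in 96-well format. MCP-1 measured by ELISA; bidirectional fitting against DMSO, with SRB total-protein staining in parallel cultures for cytotoxicity.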

[16] = read-out: Human Leukocyte Antigen - DR isotype (HLADR), HLA-DRA (gene 3122); test: BSK_3C_HLADR: BioMAP Diversity Plus: 3C Assay for Human Leukocyte Antigen - DR isotype (HLADR) Biomarker Activity (AID 2283019; active = hit-call score of the fitted dose curve at least 0.9, where 1 is the maximum; inactive = score below 0.9); conditions: primary human endothelial cells (HUVEC); actives raise or lower the signal
Summary of the method: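 HUVEC, 3C stimulation, 24 h post-dose; HLA-DR by ELISA; bidirectional curve fit vs DMSO baseline; gain or loss of signal scored.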

[17] = read-out: Interleukin-8 (IL8), CXCL8 (gene 3576); test: BSK_3C_IL8: BioMAP Diversity Plus: 3C Assay for Interleukin-8 (IL8) Biomarker Activity (AID 2283020; active = hit-call score of the fitted dose curve at least 0.9, where 1 is the maximum; inactive = score below 0.9); conditions: primary human endothelial cells (HUVEC); actives raise or lower the signal
Summary of the method: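 Primary human umbilical vein endothelial cells were dosed for 24 h. IL-8 was quantified by ELISA and fitted bidirectionally against DMSO. Cytotoxicity was assessed in parallel cultures by SRB staining at 560 nm.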

[18] = target: human Retinoic Acid Receptor beta (RARb), RARB (gene 5915) (UniProt P10826); test: ATG_RARb_TRANS: Attagene TRANS-FACTORIAL HepG2 Assay for human Retinoic Acid Receptor beta (AID 2283004)
Summary of the method: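 Readout is reporter mRNA induction: RNA reverse-transcribed, PCR-amplified, FAM-labelled, HpaI-cut and resolved by capillary electrophoresis. Transiently transfected HepG2 cells carrying exogenous NR–Gal4 chimeras were dosed for 24 h; activity fitted upward relative to DMSO.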

[19] = target: Retinoic acid receptor alpha (Homo sapiens) (UniProt P10276); test: ATG_RARa_TRANS: Attagene TRANS-FACTORIAL HepG2 Assay for human Retinoic Acid Receptor alpha (RARa) (AID 2283005)
Summary of the method: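 HepG2 transiently transfected with multiplex GAL4-UAS reporter units including a human RARa–GAL4 chimera; 24 h compound exposure. Reporter mRNA quantified by RT-PCR, 6-FAM labeling and capillary electrophoresis; gain of signal versus DMSO.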

[20] = target: human Retinoic Acid Receptor gamma (RARg), RARG (gene 5916) (UniProt P13631); test: ATG_RARg_TRANS: Attagene TRANS-FACTORIAL HepG2 Assay for human Retinoic Acid Receptor gamma (RARg) (AID 2283009)
Summary of the method: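 HepG2 transiently transfected with GAL4-UAS reporter units and chimeric NR-Gal4 constructs; 24 h compound exposure. Reporter mRNA quantified by RT-PCR, FAM labeling, HpaI digestion and capillary electrophoresis; gain-of-signal versus DMSO.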

Measured: AC50

E-selectin (Homo sapiens), sequence (P16581 whole entry, looked up): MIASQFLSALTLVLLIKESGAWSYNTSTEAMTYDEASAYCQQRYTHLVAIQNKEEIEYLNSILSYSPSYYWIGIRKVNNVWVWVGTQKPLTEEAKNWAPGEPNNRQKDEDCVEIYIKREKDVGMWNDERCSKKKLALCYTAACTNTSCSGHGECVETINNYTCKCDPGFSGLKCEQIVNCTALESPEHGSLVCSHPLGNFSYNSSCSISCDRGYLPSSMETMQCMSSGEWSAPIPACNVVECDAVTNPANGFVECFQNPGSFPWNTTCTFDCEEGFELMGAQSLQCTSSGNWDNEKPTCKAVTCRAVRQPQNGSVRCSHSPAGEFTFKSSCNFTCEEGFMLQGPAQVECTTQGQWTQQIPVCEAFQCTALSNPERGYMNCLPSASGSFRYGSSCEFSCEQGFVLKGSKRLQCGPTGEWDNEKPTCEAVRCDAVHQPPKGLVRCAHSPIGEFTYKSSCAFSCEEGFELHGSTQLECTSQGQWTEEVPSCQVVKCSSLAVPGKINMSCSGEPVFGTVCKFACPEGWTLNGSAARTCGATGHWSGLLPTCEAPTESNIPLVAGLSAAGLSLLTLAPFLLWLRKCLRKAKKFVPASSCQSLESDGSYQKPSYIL
human Retinoic Acid Receptor beta (RARb), RARB (gene 5915), sequence (P10826 whole entry, looked up, the tested form may be a part): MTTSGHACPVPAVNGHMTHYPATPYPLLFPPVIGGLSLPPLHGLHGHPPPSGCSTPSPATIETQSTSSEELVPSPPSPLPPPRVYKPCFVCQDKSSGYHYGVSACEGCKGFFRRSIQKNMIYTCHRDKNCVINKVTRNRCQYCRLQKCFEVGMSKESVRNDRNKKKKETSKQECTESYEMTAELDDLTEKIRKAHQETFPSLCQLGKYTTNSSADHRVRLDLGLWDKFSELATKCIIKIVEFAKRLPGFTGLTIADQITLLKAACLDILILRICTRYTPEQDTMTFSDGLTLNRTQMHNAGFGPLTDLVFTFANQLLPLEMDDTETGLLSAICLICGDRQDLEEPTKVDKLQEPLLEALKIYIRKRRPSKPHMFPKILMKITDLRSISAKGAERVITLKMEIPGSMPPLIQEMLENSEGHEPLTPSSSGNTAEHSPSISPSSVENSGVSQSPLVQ
human Peroxisome Proliferator-activated Receptor alpha (PPARa), PPARA (gene 5465), sequence (Q07869 whole entry, looked up, the tested form may be a part): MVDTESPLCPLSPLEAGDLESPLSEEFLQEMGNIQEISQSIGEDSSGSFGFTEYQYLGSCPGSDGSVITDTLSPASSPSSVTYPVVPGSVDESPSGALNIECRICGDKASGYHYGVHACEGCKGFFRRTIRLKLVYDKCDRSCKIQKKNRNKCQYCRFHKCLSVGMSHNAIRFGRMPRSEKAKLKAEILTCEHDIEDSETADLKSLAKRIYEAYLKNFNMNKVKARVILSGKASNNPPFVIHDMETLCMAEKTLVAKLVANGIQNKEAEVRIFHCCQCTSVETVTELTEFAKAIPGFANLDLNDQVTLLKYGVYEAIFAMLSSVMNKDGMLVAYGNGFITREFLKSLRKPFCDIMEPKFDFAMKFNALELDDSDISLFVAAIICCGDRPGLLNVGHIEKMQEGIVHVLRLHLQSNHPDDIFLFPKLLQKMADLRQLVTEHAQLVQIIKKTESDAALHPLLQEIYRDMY
Peroxisome proliferator-activated receptor gamma (Homo sapiens), sequence (P37231 whole entry, looked up): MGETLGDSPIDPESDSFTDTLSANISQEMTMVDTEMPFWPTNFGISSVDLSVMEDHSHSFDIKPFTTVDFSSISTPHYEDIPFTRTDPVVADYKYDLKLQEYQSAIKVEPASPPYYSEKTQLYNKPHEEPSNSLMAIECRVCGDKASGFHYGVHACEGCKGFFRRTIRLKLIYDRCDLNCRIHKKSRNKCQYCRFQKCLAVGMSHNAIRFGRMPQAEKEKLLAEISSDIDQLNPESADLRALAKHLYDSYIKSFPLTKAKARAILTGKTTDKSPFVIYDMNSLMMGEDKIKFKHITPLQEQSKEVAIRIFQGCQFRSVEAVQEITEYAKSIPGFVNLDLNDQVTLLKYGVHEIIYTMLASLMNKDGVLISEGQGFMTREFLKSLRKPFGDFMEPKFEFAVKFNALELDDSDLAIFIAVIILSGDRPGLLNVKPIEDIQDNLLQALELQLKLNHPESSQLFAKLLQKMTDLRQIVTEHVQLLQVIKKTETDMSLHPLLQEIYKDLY
human RAR-related Orphan Receptor beta (RORb), RORB (gene 6096), sequence (Q92753 whole entry, looked up, the tested form may be a part): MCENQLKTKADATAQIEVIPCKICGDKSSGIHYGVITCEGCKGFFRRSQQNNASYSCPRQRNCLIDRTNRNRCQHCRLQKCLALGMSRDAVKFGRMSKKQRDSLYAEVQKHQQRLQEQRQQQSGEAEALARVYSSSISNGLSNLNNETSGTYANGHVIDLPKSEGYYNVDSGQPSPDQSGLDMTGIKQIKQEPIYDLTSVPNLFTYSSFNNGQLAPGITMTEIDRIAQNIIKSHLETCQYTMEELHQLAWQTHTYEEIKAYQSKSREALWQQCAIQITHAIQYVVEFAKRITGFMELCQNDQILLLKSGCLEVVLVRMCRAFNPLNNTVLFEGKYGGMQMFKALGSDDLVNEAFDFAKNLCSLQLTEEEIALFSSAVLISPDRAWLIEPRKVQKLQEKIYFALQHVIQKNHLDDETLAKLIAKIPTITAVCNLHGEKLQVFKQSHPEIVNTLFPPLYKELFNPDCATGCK
human Retinoid X Receptor beta (RXRb), RXRB (gene 6257), sequence (P28702 whole entry, looked up, the tested form may be a part): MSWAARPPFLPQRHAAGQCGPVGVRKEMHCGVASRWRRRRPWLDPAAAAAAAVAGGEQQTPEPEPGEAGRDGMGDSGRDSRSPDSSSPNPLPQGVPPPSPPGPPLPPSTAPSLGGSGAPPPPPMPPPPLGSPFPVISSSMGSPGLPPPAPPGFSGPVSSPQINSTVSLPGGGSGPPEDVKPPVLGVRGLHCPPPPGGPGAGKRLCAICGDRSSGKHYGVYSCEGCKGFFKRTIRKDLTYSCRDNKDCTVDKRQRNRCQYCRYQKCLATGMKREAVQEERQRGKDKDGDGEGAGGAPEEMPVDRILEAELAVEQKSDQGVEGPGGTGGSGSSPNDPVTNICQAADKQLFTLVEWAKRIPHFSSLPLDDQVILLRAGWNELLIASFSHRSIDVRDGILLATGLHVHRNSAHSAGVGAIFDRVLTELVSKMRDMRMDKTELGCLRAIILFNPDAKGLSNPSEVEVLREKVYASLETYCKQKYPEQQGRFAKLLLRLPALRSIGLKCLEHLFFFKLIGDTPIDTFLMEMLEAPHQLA
Retinoic acid receptor RXR-alpha (Homo sapiens), sequence (P19793 whole entry, looked up, the tested form may be a part): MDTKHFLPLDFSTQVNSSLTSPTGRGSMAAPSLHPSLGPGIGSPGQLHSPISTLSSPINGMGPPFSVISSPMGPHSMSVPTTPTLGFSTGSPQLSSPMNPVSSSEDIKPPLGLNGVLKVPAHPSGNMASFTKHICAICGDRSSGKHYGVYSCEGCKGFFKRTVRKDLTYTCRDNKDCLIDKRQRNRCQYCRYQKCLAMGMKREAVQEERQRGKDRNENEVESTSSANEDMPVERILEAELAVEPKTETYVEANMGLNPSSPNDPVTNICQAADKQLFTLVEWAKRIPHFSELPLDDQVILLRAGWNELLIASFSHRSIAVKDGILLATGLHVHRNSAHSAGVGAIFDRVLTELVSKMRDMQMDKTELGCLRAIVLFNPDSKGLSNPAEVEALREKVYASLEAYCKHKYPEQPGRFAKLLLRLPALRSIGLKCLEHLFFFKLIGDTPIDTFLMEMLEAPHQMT
human Peroxisome Proliferator-activated Receptor delta (PPARd), PPARD (gene 5467), sequence (Q03181 whole entry, looked up, the tested form may be a part): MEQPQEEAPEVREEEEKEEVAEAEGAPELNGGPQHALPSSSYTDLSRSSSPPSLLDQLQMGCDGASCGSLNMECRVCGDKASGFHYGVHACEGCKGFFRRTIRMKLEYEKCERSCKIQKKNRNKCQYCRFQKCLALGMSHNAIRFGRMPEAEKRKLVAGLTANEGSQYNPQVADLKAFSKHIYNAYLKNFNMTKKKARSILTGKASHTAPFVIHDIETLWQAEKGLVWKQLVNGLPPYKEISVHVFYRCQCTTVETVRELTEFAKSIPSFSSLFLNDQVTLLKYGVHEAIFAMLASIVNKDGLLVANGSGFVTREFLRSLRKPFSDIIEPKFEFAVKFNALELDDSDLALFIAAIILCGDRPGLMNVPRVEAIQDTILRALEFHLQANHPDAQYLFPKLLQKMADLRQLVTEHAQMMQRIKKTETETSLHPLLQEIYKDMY
human RAR-related Orphan Receptor gamma (RORg), RORC (gene 6097), sequence (P51449 whole entry, looked up, the tested form may be a part): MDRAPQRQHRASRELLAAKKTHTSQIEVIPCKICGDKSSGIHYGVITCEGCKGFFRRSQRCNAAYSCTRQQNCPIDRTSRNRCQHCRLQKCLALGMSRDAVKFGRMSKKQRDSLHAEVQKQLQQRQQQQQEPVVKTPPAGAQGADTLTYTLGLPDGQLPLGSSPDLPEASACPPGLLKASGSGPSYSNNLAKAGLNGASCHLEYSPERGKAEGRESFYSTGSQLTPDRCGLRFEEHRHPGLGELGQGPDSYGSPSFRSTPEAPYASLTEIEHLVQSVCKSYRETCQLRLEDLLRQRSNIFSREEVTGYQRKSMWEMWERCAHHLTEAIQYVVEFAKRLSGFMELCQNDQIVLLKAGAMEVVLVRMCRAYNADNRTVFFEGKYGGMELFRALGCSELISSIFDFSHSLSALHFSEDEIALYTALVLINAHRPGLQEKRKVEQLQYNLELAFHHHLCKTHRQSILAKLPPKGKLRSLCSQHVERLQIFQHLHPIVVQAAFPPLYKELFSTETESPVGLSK
Nuclear receptor subfamily 1 group I member 2 (Homo sapiens), sequence (O75469 whole entry, looked up, the tested form may be a part): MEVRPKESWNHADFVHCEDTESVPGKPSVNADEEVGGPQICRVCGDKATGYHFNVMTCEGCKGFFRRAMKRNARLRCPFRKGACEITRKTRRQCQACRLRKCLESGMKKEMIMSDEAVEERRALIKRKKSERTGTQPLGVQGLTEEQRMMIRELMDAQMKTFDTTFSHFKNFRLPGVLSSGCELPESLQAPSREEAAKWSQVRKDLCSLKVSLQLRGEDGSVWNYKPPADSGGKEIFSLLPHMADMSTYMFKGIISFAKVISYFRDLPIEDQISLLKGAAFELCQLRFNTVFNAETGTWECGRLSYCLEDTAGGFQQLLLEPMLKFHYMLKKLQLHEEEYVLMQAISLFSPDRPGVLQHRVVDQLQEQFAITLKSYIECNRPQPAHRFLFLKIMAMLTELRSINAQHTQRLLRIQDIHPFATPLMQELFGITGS

NC(=O)Nc1ccc(Cl)cc1
inactive: [1] | [2] | [3] | [4] | [5]

O=Nc1ccc(Nc2ccccc2)cc1
active: [3] 26.6 µM | [6] 40.4 µM
inactive: [1] | [2] | [4] | [7]

COc1cc(C)cc(O)c1
inactive: [1] | [2] | [3] | [4] | [6] | [7] | [8] | [9]

C[C@H]1C[C@H]2[C@@H]3CCC4=CC(=O)C=C[C@]4(C)[C@@]3(F)[C@@H](O)C[C@]2(C)[C@@]1(O)C(=O)COP(=O)(O)O
inactive: [1] | [2] | [3] | [8]

CC1(C)[C@@H]2CC[C@@]1(C)[C@H](O)C2
inactive: [1] | [2] | [4] | [6] | [7] | [9]

Nc1cc([N+](=O)[O-])ccc1Cl
active: [3] 49.8 µM
not listed: [2] | [4] | [5] | [18] | [19] | [20]
inactive: all other assays above

C=CC(=O)OCCOCCOCC
inactive: [1] | [18] | [19] | [20] | [5] | [6] | [9]
active: [3] 17 µM | [4] 40 µM

O=C1c2ccccc2C(=O)N1SC1CCCCC1
inactive: [1] | [2] | [4]
active: [8] 44.4 µM

CCCCCCCCCC=O
active: [1] 29.6 µM | [3] 45.4 µM | [8] 59 µM | [16] 32.3 µM
inactive: [10] | [11] | [12] | [13] | [14] | [15] | [17]

c1cc(C(c2ccc(OCC3CO3)cc2)c2ccc(OCC3CO3)cc2)ccc1OCC1CO1 (configuration not stated)
inactive: [1] | [2] | [4] | [9]

O=C[C@H](O)[C@H](O)[C@H](O)CO
inactive: [1] | [18] | [19] | [3] | [20] | [6]

O=S(=O)(O)NC1CCCCC1
inactive: [1] | [18] | [3] | [4] | [9]

CCC(C)CCCC(C)(C)O (configuration not stated)
inactive: [1] | [18] | [3] | [4] | [20] | [5] | [6] | [8] | [9]

N#Cc1ccc(CC(=NNC(=O)Nc2ccc(OC(F)(F)F)cc2)c2cccc(C(F)(F)F)c2)cc1
active: [3] 26.9 µM
inactive: [1] | [10] | [11] | [7] | [12] | [13] | [14] | [15] | [16] | [17]

Reference: PubChem BioAssay (EPA / NIEHS)
